Results published in PubChem BioAssay (NCI).
Compounds without any hit were thinned out: in the full panel of roughly 83,000, 20% have a hit.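 96-well plates, one dose, 48 hours. Percent growth reported; active if below 10.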 Activity calls are given as the source filed them.

How the values were obtained:
Assay in all cases: NCI-60 one-dose screen, 48 h (100 = growth as untreated, 0 = no growth, -100 = all killed)
Conditions in all cases: 10 µM unless noted
[1] = tested on: NCI-H23 lung
[2] = tested on: NCI-H226 lung
[3] = tested on: NCI-H322M lung
[4] = tested on: HOP-62 NSCLC
[5] = tested on: NCI-H460 lung
[6] = tested on: HOP-92 NSCLC
[7] = tested on: NCI-H522 lung
[8] = tested on: A549/ATCC NSCLC
[9] = tested on: 786-0 renal
[10] = tested on: COLO 205 colon
[11] = tested on: DU-145 prostate
[12] = tested on: K-562 leukemia
[13] = tested on: MALME-3M melanoma
[14] = tested on: MDA-MB-231 breast
[15] = tested on: RXF 393 renal
[16] = tested on: SF-268 CNS
[17] = tested on: SF-295 CNS
[18] = tested on: SF-539 CNS
[19] = tested on: UACC-257 melanoma
[20] = tested on: M14 melanoma

Measured: growth

O=S(=O)(Nc1ccc(-n2cnc3cc(-c4ccc(O)cc4)ccc32)cc1)c1ccccc1
inactive: [1] 99.8% | [2] 92.1% | [3] 93% | [4] 102% | [5] 95.1% | [6] 130% | [7] 50.8% | [8] 77.2% | [9] 101% | [10] 136% | [11] 105% | [12] 65.4% | [13] 100% | [14] 85.1% | [15] 103% | [16] 78.4% | [17] 87.9% | [18] 67.3% | [19] 106% | [20] 85.1%

CCCCCN1C=C/C(=C\C(=O)N(C)c2ccc(OC(F)(F)F)cc2)c2ccccc21
inactive: [1] 87.1% | [2] 95% | [3] 99.6% | [4] 90.8% | [5] 101% | [6] 98.1% | [7] 78.5% | [8] 91.3% | [9] 99.4% | [10] 104% | [11] 110% | [12] 90.3% | [13] 95.3% | [14] 97.7% | [15] 107% | [16] 100% | [17] 93% | [18] 103% | [19] 93.8% | [20] 102%

COc1cc2nc(-c3ccc(Cl)cc3)cc(OCCCN3CCCC3)c2cc1OC
active: [2] -13.5% | [17] -17% | [20] -29.7%
inactive: [1] 62.8% | [3] 58.5% | [4] 45.3% | [5] 25.2% | [6] 25% | [7] 38.1% | [8] 41.5% | [9] 67.4% | [10] 21.5% | [11] 41.7% | [12] 21.1% | [13] 50% | [14] 21.5% | [15] 42.8% | [16] 54.5% | [18] 42.6% | [19] 31.7%

COc1cccc(-c2nc3occn3c2-c2ccnc(NCCNS(=O)(=O)c3cccc4ccccc34)n2)c1
inactive: [1] 103% | [2] 99.6% | [3] 104% | [4] 103% | [5] 101% | [6] 122% | [7] 102% | [8] 105% | [9] 97.8% | [10] 96% | [11] 107% | [12] 95.1% | [13] 111% | [14] 112% | [15] 102% | [16] 96.8% | [17] 106% | [18] 109% | [19] 104% | [20] 117%

COC(=O)C(OC(C)=O)C(OC(C)=O)c1ccc(OC)c(OC)c1 (stereo not given)
inactive: [1] 96.8% | [2] 98.4% | [3] 93.4% | [4] 98.2% | [5] 104% | [6] 110% | [7] 85.9% | [8] 80.1% | [9] 101% | [10] 123% | [11] 102% | [12] 83.2% | [13] 104% | [14] 92.7% | [15] 125% | [16] 99.6% | [17] 101% | [18] 105% | [19] 82.5% | [20] 93.9%

CCOC(=O)Nc1ccc(-c2ccc3c(c2)NC(=O)/C3=C\c2ccc[nH]2)cc1
inactive: [1] 47.3% | [2] 68% | [3] 63.1% | [4] 91.9% | [5] 37.1% | [6] 102% | [7] 97.8% | [8] 103% | [9] 108% | [10] 125% | [11] 110% | [12] 92.3% | [13] 110% | [14] 69.3% | [15] 112% | [16] 100% | [17] 101% | [18] 94% | [19] 113% | [20] 103%

COc1cc2c(=O)n(CCN)c3c4cc5c(cc4ccc3c2cc1OC)OCO5
inactive: [1] 14.2% | [6] 49.6% | [17] 25% | [19] 33.8%
active: [2] -66% | [3] -72.1% | [4] -51.2% | [5] -76.5% | [7] -7.78% | [8] -76.5% | [9] -79.3% | [10] -0.566% | [11] -83.2% | [12] -55% | [13] -72.3% | [14] -81.7% | [15] -76.8% | [16] -59.6% | [18] -75.9% | [20] -50.8%

O=S(=O)(NCCCNc1nccc(-c2c(-c3cccc(F)c3)nc3sccn23)n1)c1cccc(F)c1
inactive: [1] 38.8% | [2] 23.2% | [3] 79.9% | [4] 61.3% | [5] 58.3% | [6] 74.8% | [7] 21.9% | [8] 49.3% | [9] 66.3% | [10] 23.4% | [11] 55.5% | [12] 20.1% | [13] 63.2% | [14] 75.9% | [15] 78.8% | [16] 55.6% | [17] 51.1% | [18] 86.4% | [19] 50.8% | [20] 28.6%

N=C(N)c1ccc(OCCCCCCCCCCOc2ccc(C(=N)N)cc2)cc1
active: [1] -69.5% | [2] -71.7% | [3] -99% | [4] -76.6% | [5] -88.6% | [6] -86.1% | [7] -75.8% | [8] -85.4% | [9] -89.8% | [10] -61.6% | [11] -96.6% | [12] -67.5% | [13] -81.8% | [14] -91.7% | [15] -82.8% | [16] -81.3% | [17] -82.4% | [18] -87% | [19] -69.7% | [20] -85.6%

COc1ccccc1NS(=O)(=O)c1cccc(C(=O)Nc2ccc(Br)cc2)c1
inactive: [1] 35.9% | [2] 44.2% | [3] 53.1% | [4] 62.9% | [5] 47% | [6] 38.9% | [7] 46.7% | [8] 46% | [9] 59.5% | [10] 57.9% | [11] 52.1% | [12] 25.6% | [13] 32% | [14] 50.6% | [15] 57.7% | [16] 30.9% | [17] 27% | [18] 64.3% | [19] 32.9% | [20] 38.9%

O=C(C1CCC1)N1N=C(c2ccc(-n3ccc(C(F)(F)F)n3)cc2)CC1c1ccc[nH]1 (stereo not given)
inactive: [1] 101% | [2] 107% | [3] 90.1% | [4] 108% | [5] 101% | [6] 130% | [7] 84.7% | [8] 89.3% | [9] 95.8% | [10] 113% | [11] 103% | [12] 77.4% | [13] 98.6% | [14] 83.1% | [15] 115% | [16] 102% | [17] 95% | [18] 98% | [19] 92.2% | [20] 93.2%

Cc1c(C(=O)NCCC(=O)NO)sc2ncnc(Nc3ccc(F)c(Cl)c3)c12
inactive: [1] 101% | [2] 104% | [3] 108% | [4] 105% | [5] 100% | [6] 118% | [7] 95.6% | [8] 104% | [9] 105% | [10] 117% | [11] 111% | [12] 113% | [13] 113% | [14] 103% | [15] 102% | [16] 96.5% | [17] 96.1% | [18] 98% | [19] 99.7% | [20] 105%

O=[N+]([O-])c1cc(Br)c2cccc3c2c1CC3
inactive: [1] 106% | [2] 103% | [3] 106% | [4] 118% | [5] 106% | [6] 97.1% | [7] 108% | [8] 98.5% | [9] 96.5% | [10] 118% | [11] 112% | [12] 100% | [13] 120% | [14] 87.1% | [15] 110% | [16] 109% | [17] 116% | [18] 103% | [19] 106% | [20] 104%

O=[N+]([O-])c1ccc(NC(=S)N/N=C/c2cc3ccccc3n3nnnc23)cc1
active: [6] -5.68% | [18] 9.9%
inactive: [1] 30.1% | [2] 72% | [3] 51.9% | [4] 49.3% | [5] 32.2% | [7] 35.4% | [8] 55.6% | [9] 61.6% | [10] 96.9% | [11] 64.1% | [12] 12.5% | [13] 71.9% | [14] 61.2% | [15] 30.1% | [16] 38.3% | [17] 18.9% | [19] 90.2% | [20] 75.5%

COc1cc(C2=C(c3cn(C)c4ccccc34)COC2=O)cc(OC)c1OC
active: [5] 3.03% | [7] 3.38% | [10] -4.65% | [12] 6.17% | [15] -21% | [17] -5.22% | [18] -19.7% | [20] -13.9%
inactive: [1] 14.2% | [2] 15.3% | [3] 26.6% | [4] 31.7% | [6] 19.1% | [8] 18.4% | [9] 20.9% | [11] 19.9% | [13] 44.5% | [14] 22.5% | [16] 25.8% | [19] 67.4%
